Screening results as filed in PubChem BioAssay.
Only some compounds are listed: those with a hit (about 3.5% of all), similar ones and a draw of the others.
GPR151 activ = activates the human receptor GPR151; Q8TDV0; activation, % at 11.2 µM; PathHunter beta-arrestin GPR151 cells, luminescence; 650,000 compounds, 1% hits; in the data active = activation above about 4.9%;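 note: 0% = median of compound wells and 100% = cells with positive control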
TEAD-YAP block = TEAD-YAP interaction inhibition; HEK-TIYL cells, TEAD-Gal4/YAP UAS-luciferase luminescence; inhibition, % at 9.12 µM; 640,000 compounds, 1.4% hits; AID 1259422; in the data active = inhibition above about 32%;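 note: 0% = median of test compound wells and 100% = reference inhibitor wells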
MITF primary = inhibitors of human MITF; O75030; AlphaScreen MITF homodimerization, bead proximity signal; inhibition, % at 2.6 µM; 650,000 compounds, 0.91% hits; AID 1259374; in the data active = inhibition above about 50%;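 note: 0% = vehicle wells with protein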
FBW7 act = activators of human E3 ligase FBW7; Q969H0; AlphaScreen FBW7–phospho-cyclin E peptide binding, activator screen; normalized activity (activation), % at 26.1 µM; 650,000 compounds, 0.13% hits; in the data active = normalized activity above about 1.9%;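 note: purified mutant Fbw7 with reduced substrate affinity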
* hit, by the source's call.

SMILES | GPR151 activ | TEAD-YAP block | MITF primary | FBW7 act
O=C(Nc1ccc(Br)cn1)c1ccc(C2CCCCC2)cc1 | 1.5 | 10.5 | 14.8 | 0.6
CCc1ccccc1NC(=O)CSc1nc2nc(C)c(Cc3cccc(Cl)c3)c(C)n2n1 | -0.2 | -5.0 | 2.4 | -0.2
Cc1occc1-c1nnc(SCC(=O)N2CCOCC2)n1C(C)c1ccccc1 (stereo not drawn) | -0.2 | -2.2 | 12.3 | 0.1
Cn1c(Nc2nc(NCc3nc4ccccc4[nH]3)c3ncn(-c4ccsc4)c3n2)nc2ccccc21 | 0.2 | 22.5 | 11.6 | 0.1
CC(C)[C@@H](CO)Nc1ccc2ncc(-c3cccc(CO)c3)n2n1 | -0.2 | 42.6* | 9.9 | -0.3
CCc1ccc(C2=NC(c3ccccc3F)NC(c3cc(Cl)ccc3O)C2)cc1 (stereo not drawn) | 2.8 | -0.2 | 7.2 | 0.2
CC(=O)NC(c1ccc2cccnc2c1O)c1cccc2ccccc12 (stereo not drawn) | -0.1 | 82.4* | 46.2 | -1.7
COc1ccc2oc(-c3cccs3)cc(=O)c2c1 | -6.1 | 42.5* | 3.0 | -0.1
O=C(O)c1cc(N2C(=O)C3CC=CCC3C2=O)ccc1N1CCOCC1 (stereo not drawn) | 0.1 | 11.3 | 6.8 | 2.0*
O=C1CCCN1CCn1cnc2c(NCc3nc4ccccc4[nH]3)nc(Nc3ncccn3)nc21 | 3.3 | 6.7 | -1.8 | 0.0
CCN(C(=O)CCl)c1cccc2ccccc12 | 2.6 | 67.5* | -10.0 | -0.3
O=C1NCCN(C2Cc3ccccc3C2)C1CC(=O)N1CCN(c2ncccn2)CC1 (stereo not drawn) | 1.7 | 0.9 | -1.3 | -0.2
Cc1ccc(CNc2cc(C)nc(-n3nc(C)cc3C)n2)cc1 | -2.2 | 66.6* | -5.5 | -0.1
O=C(Nc1ccccc1Cl)c1cc(F)ccc1[N+](=O)[O-] | 0.2 | 79.8* | 11.3 | 0.2
O=C(Nc1ccc(F)c(Cl)c1)c1ccc(Cl)c([N+](=O)[O-])c1 | 1.3 | 1.8 | 3.3 | 0.0
CCOc1ccc(Nc2nc(-c3c(C)nc4sccn34)cs2)cc1 | -0.8 | 60.9* | 10.1 | 0.0
COc1cc(/C=N/Nc2ncnc(N)c2[N+](=O)[O-])ccc1O | -9.9 | 34.0* | 9.7 | -0.6
Cn1nccc1-c1cc(Nc2ccc(-n3cnc(N4CCOCC4)n3)cc2)ncc1F | 1.4 | 22.3 | -10.8 | 0.0
COc1cc(OC)c(OC)cc1/C=N\NC(=O)c1cc(O)c(O)c(O)c1 | 0.8 | -2.2 | 66.0* | -0.4
COc1ccc(/C=C2/c3ccccc3-c3nc4ccccc4cc32)cc1OC | 1.5 | -10.8 | 8.2 | 0.1
O=C(NC1CCCc2c1cnn2-c1ccc(F)cc1F)c1cnsn1 (stereo not drawn) | 0.1 | 3.0 | 1.5 | 0.2
CC[C@]1(O)CC2CN(CCc3c([nH]c4ccccc34)[C@@](C(=O)OC)(c3cc4c(cc3OC)N(C)[C@H]3[C@@](O)(C(=O)OC)[C@H](OC(C)=O)[C@]5(CC)C=CCN6CC[C@]43[C@@H]65)C2)C1 (stereo partly drawn) | 2.4 | 59.5* | -6.7 | -0.1
O=[N+]([O-])c1cc(-c2cnc3ccccc3n2)ccc1N1CCCCCC1 | -1.0 | 71.0* | 15.1 | 0.6
Nc1cccc(-c2cc(NCCCN3CCCC3=O)nc(N)n2)c1 | 0.6 | -5.5 | 3.9 | 0.0
CCN(CC)c1ccc(C2NC(=O)NC(C)=C2C(=O)OCc2ccc3c(c2)OCO3)cc1 (stereo not drawn) | -0.9 | 17.1 | 9.2 | -0.1
SMILES | GPR151 activ | TEAD-YAP block | MITF primary | FBW7 act
CC(C)CN(CC(C)C)S(=O)(=O)c1ccccc1[N+](=O)[O-] | 0.6 | -5.4 | -3.9 | -0.2
O=C(O)c1ccc([C@@H]2Nc3c(F)cccc3[C@@H]3C=CC[C@@H]32)cc1 | 1.0 | 2.0 | 69.8* | -1.1
Cc1ccccc1OCC(=O)Nc1nccs1 | -9.7 | 49.7* | 2.9 | 0.0
c1c(N2CCOCC2)c2nonc2c2nonc12 | -0.9 | -5.4 | 14.3 | 0.3
CCC(C)(C(=O)Nc1c(C)cccc1C)N(CCc1c[nH]c2ccccc12)C(=O)c1ccccn1 (stereo not drawn) | 1.0 | 0.7 | -4.8 | 0.1
COc1cc(C(=O)N2CCN(Cc3cccc(Cl)c3)CC2)cc(OC)c1OC | -1.2 | 9.0 | 49.6 | -0.1
CCc1cc(NCc2ccco2)n2nc3nc(C)cc(C)c3c2n1 | -0.4 | 11.8 | -361.4 | 251.6*
COc1ccc(NCC(=O)n2nc(C)cc2C)cc1 | 0.5 | 13.4 | -0.4 | 0.0
COc1ccccc1OCC(=O)Nc1cccc(C(=O)O)c1 | -7.1 | 35.6* | -8.9 | 0.0
COc1ccc(C(=O)Nn2c(SCC(=O)Nc3ccc(C)c(Cl)c3)nc3ccccc3c2=O)cc1 | 0.6 | 75.3* | 7.2 | 0.1
CCOC(=O)c1c(NC(=O)c2cc(-c3cccs3)on2)sc(C(C)=O)c1C | 0.1 | -0.9 | -9.4 | -0.2
CC(=O)NC(c1ccccc1C)c1ccc2cccnc2c1O (stereo not drawn) | -0.6 | 84.7* | 23.7 | -0.6
O=C(O)c1cc(O)c2c(c1)[C@@H]([C@H]1c3cc(C(=O)O)cc(O)c3C(=O)c3c(O[C@H]4O[C@H](CO)[C@@H](O)[C@H](O)[C@H]4O)cccc31)c1cccc(O[C@H]3O[C@H](CO)[C@@H](O)[C@H](O)[C@H]3O)c1C2=O | -1.1 | 4.7 | 121.2* | -0.6
O=S(=O)(NCCCN1CCCCCC1)c1cccc2nsnc12 | -1.2 | 6.9 | 6.3 | -0.1
CCN(Cc1ccccc1)C(=O)c1sc2nc3n(c(=O)c2c1C)CCCC3 | 1.5 | 37.2* | 10.4 | 0.6
Cc1cncc2cccc(S(=O)(=O)N3CCCN(C(=O)CN)C[C@@H]3C)c12 | 0.9 | 36.0* | 16.2 | 0.1
CCOC(=O)c1c(NC(=O)c2ccc(C)cc2)sc(C(=O)Nc2ccccc2F)c1C | 1.7 | 3.5 | -1.0 | -0.2
